# From PubChem BioAssay (NCATS)
# Results filed as inconclusive are left out. Active and inactive are the calls of the source. Unless noted, calls come from the whole dose curve.
# Assays:
# [1] = qHTS drug screen for cell cycle checkpoint inhibitors in PARPi-resistant BRCA-mutant ovarian cancer cell lines. (AID 1963452); conditions: PEO1/OlaR viability, CellTiter-Glo luminescence, 96 h; for Z-AUC: stronger effect = lower value
# Method in brief: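 PEO1, PEO4 and PEO1/OlaR ovarian cancer cells, 600 per well, exposed 96 h at 37C to a dilution series. Viability read by CellTiter-Glo luminescence, normalized to DMSO and empty wells; activity summarized as Z-AUC.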
# [2] = qHTS for identification of novel therapeutic agents for treatment of microphthalmiaassociated transcription factor (MiT) renal cell carcinoma (RCC) (AID 1963991); conditions: CellTiter-Glo, 48 h; for z-score: stronger effect = lower value; for Potency: active = Z-AUC below -0.8 in all three lines
# Method in brief: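 Three TFE3-fusion RCC lines (UOK109, UOK124, UOK145), 500 cells/well in complete medium, were treated with MIPE 4.0 compounds for 48 hours at 37 C. Viability was by CellTiter-Glo luminescence, normalized to DMSO (100%) and empty wells (0%); curves fitted over 11 concentrations.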
# [3] = qHTS profiling for inhibitors of Plasmodium falciparum proliferation (AID 504749; active = well fitted inhibition curve with a large enough effect; note: nearly all actives have a fitted effect of over 60% in size;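 for activity, negative = inhibition: 0% = DMSO vehicle and full inhibition = artemisinin control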); conditions: P. falciparum in erythrocytes, SYBR Green DNA, 72 h
# Method in brief: (§1)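 In a 72 h erythrocytic culture (37 C, humidified, 5% CO2) at 2.5% hematocrit and 0.3% starting parasitemia, compounds were tested; SYBR Green I in detergent lysis buffer stained parasite DNA overnight.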
# 3D7 = assay: as above; conditions: P. falciparum in erythrocytes, SYBR Green DNA, 72 h; series mostly up to 28.7 µM
# Method in brief: as §1
# 7G8 = assay: as above; conditions: P. falciparum in erythrocytes, SYBR Green DNA, 72 h; series mostly up to 28.7 µM
# Method in brief: as §1
# ATS189 = assay: as above; conditions: P. falciparum in erythrocytes, SYBR Green DNA, 72 h; series mostly up to 28.7 µM
# Method in brief: as §1
# ATS95 = assay: as above; conditions: P. falciparum in erythrocytes, SYBR Green DNA, 72 h; series mostly up to 28.7 µM
# Method in brief: as §1
# C2A = assay: as above; conditions: P. falciparum in erythrocytes, SYBR Green DNA, 72 h; series mostly up to 28.7 µM
# Method in brief: as §1
# CP185 = assay: as above; conditions: P. falciparum in erythrocytes, SYBR Green DNA, 72 h; series mostly up to 28.7 µM
# Method in brief: as §1
# CP192 = assay: as above; conditions: P. falciparum in erythrocytes, SYBR Green DNA, 72 h; series mostly up to 28.7 µM
# Method in brief: as §1
# AA1029 = assay: as above; conditions: P. falciparum in erythrocytes, SYBR Green DNA, 72 h; series mostly up to 28.7 µM
# Method in brief: as §1
# AS120 = assay: as above; conditions: P. falciparum in erythrocytes, SYBR Green DNA, 72 h; series mostly up to 28.7 µM
# Method in brief: as §1
# CP191 = assay: as above; conditions: P. falciparum in erythrocytes, SYBR Green DNA, 72 h; series mostly up to 28.7 µM
# Method in brief: as §1
# [4] = measured here: PEO1 parental Z-AUC
# [5] = TFE3-RCC UOK109 viability, measured here: UOK109 Z-AUC
# [6] = TFE3-RCC viability, measured here: UOK124 Z-AUC
# [7] = TFE3-RCC viability, measured here: UOK145 Z-AUC
# [8] = at 12.8 µM (top of the series), parasite line A
# [9] = at 12.8 µM (top of the series), parasite line B
# [10] = at 28.7 µM (top of the series), parasite line A
# [11] = at 28.7 µM (top of the series), parasite line B
# Potency is the fitted concentration of half-maximal effect.
structure (smiles),measurement,setting,value
CCC(=O)N[C@H]1CC[C@H](C(=O)N(C)c2ccc(-c3nc4ccccc4o3)cc2)C1,Z-AUC,[1],-0.0495 (inactive)
same,Z-AUC,[1]; [4],-0.000542
same,Z-AUC,[1]; measured here: PEO4 Z-AUC,0.214
Nc1nccc(-c2ccc3noc(-c4ccc(Cl)cc4)c3c2)n1,Z-AUC,[1],0.305 (inactive)
same,Z-AUC,[1]; [4],0.344
same,Z-AUC,[1]; measured here: PEO4 Z-AUC,0.149
CN(C)c1ccc(Nc2nc(N)n(C(=O)c3c(F)cccc3F)n2)cc1,Z-AUC,[1],0.994 (inactive)
same,Z-AUC,[1]; [4],0.58
same,Z-AUC,[1]; measured here: PEO4 Z-AUC,0.398
O=C(Nc1nc2ccccc2n1CCN1CCOCC1)c1cccc([N+](=O)[O-])c1,Z-AUC,[1],1.54 (inactive)
same,Z-AUC,[1]; [4],1.06
same,Z-AUC,[1]; measured here: PEO4 Z-AUC,1.04
CCN(CC)CCCC(C)Nc1ccnc2cc(Cl)ccc12 (configuration not stated),Z-AUC,[1],0.106 (inactive)
same,Z-AUC,[1]; [4],0.505
same,Z-AUC,[1]; measured here: PEO4 Z-AUC,0.615
Cc1c(CCOc2ccc(C(=O)O)cc2)c2cc(Cl)ccc2n1C(c1ccccc1)c1ccccc1,Z-AUC,[1],0.749 (inactive)
same,Z-AUC,[1]; [4],1.16
same,Z-AUC,[1]; measured here: PEO4 Z-AUC,0.896
Cc1ccc(-n2nc(C(C)(C)C)cc2NC(=O)Nc2ccc(OCCN3CCOCC3)c3ccccc23)cc1,Z-AUC,[1],0.154 (inactive)
same,Z-AUC,[1]; [4],0.786
same,Z-AUC,[1]; measured here: PEO4 Z-AUC,0.35
COc1cc(Oc2ccnc3cc(OC)c(OC)cc23)ccc1NC(=O)NC(C)c1nccs1 (configuration not stated),Z-AUC,[1],-0.894 (inactive)
same,Z-AUC,[1]; [4],-0.402
same,Z-AUC,[1]; measured here: PEO4 Z-AUC,-0.764
CCn1cc(C(=O)O)c(=O)c2cc(F)c(N3CCNC(C)C3)c(F)c21 (configuration not stated),Z-AUC,[1],-0.481 (inactive)
same,Z-AUC,[1]; [4],-0.703
same,Z-AUC,[1]; measured here: PEO4 Z-AUC,-0.581
same,z-score,[2]; [5],0.479
same,z-score,[2]; [6],0.345
same,z-score,[2]; [7],0.675
Nc1cccc(S(=O)(=O)N2CCCN(S(=O)(=O)c3ccc4c(c3)OCCO4)CC2)c1,Z-AUC,[1],1.03 (inactive)
same,Z-AUC,[1]; [4],0.843
same,Z-AUC,[1]; measured here: PEO4 Z-AUC,0.787
CC(C)(Sc1ccc(CCN(CCCCC2CCCCC2)C(=O)NC2CCCCC2)cc1)C(=O)O,Z-AUC,[1],1.3 (inactive)
same,Z-AUC,[1]; [4],1.26
same,Z-AUC,[1]; measured here: PEO4 Z-AUC,1.25
same,z-score,[2]; [5],0.806
same,z-score,[2]; [6],0.0749
same,z-score,[2]; [7],0.555
COc1ccc(-c2ccc3c(N4CCOCC4)nc(N4C[C@@H](C)O[C@@H](C)C4)nc3n2)cc1CO,Z-AUC,[1],1.56 (inactive)
same,Z-AUC,[1]; [4],1.12
same,Z-AUC,[1]; measured here: PEO4 Z-AUC,1.19
CCc1cncnc1N1CCN(Cc2nc3ccc(C(F)(F)F)cc3[nH]2)CC1,Z-AUC,[1],-0.0922 (inactive)
same,Z-AUC,[1]; [4],-0.164
same,Z-AUC,[1]; measured here: PEO4 Z-AUC,0.451
C[C@]12CCC(=O)C=C1CC[C@@H]1[C@@H]2[C@@H](O)C[C@@]2(C)[C@H]1CC[C@]2(O)C(=O)CO,Z-AUC,[1],0.00041 (inactive)
same,Z-AUC,[1]; [4],0.66
same,Z-AUC,[1]; measured here: PEO4 Z-AUC,-0.19
Cc1cc(SCc2sc(-c3ccc(C(F)(F)F)cc3)nc2C)ccc1OCC(=O)O,Z-AUC,[1],1.25 (inactive)
same,Z-AUC,[1]; [4],0.45
same,Z-AUC,[1]; measured here: PEO4 Z-AUC,0.535
same,z-score,[2]; [5],0.936
same,z-score,[2]; [6],0.482
same,z-score,[2]; [7],0.629
CCCC(CCC)C(=O)O,Z-AUC,[1],0.56 (inactive)
same,Z-AUC,[1]; [4],0.704
same,Z-AUC,[1]; measured here: PEO4 Z-AUC,0.624
COc1ccccc1[C@H](c1cccc2ccccc12)[C@@](C)(C#N)C(=O)N1CCC(c2cccc(C(F)(F)F)c2)CC1,Z-AUC,[1],1.34 (inactive)
same,Z-AUC,[1]; [4],1.15
same,Z-AUC,[1]; measured here: PEO4 Z-AUC,1.29
O=c1[nH]c(-c2ccc(C(F)(F)F)cc2)nc2c1CSCC2,Z-AUC,[1],0.604 (inactive)
same,Z-AUC,[1]; [4],0.431
same,Z-AUC,[1]; measured here: PEO4 Z-AUC,0.432
CCC(C)N(C)C(=O)c1cc2ccccc2c(-c2ccccc2Cl)n1 (configuration not stated),Z-AUC,[1],-0.72 (inactive)
same,Z-AUC,[1]; [4],-0.771
same,Z-AUC,[1]; measured here: PEO4 Z-AUC,-0.805
same,z-score,[2]; [5],0.652
same,z-score,[2]; [6],0.425
same,z-score,[2]; [7],-0.135
COc1ccc(CCN2CCN(CCCc3ccccc3)CC2)cc1OC,Z-AUC,[1],-0.614 (inactive)
same,Z-AUC,[1]; [4],-0.141
same,Z-AUC,[1]; measured here: PEO4 Z-AUC,-0.419
Cc1csc(NC(=O)c2sc3nc4c(c(C(F)(F)F)c3c2N)CCC4)n1,Z-AUC,[1],0.359 (inactive)
same,Z-AUC,[1]; [4],0.125
same,Z-AUC,[1]; measured here: PEO4 Z-AUC,0.375
CCOc1cc(C(=O)Nc2ccc(Cl)c(-c3nc4ccccc4[nH]3)c2)cc(OCC)c1OCC,Z-AUC,[1],-0.941 (inactive)
same,Z-AUC,[1]; [4],0.578
same,Z-AUC,[1]; measured here: PEO4 Z-AUC,-0.467
CO[C@@H]1[C@H](N(C)C(=O)c2ccccc2)C[C@H]2O[C@]1(C)n1c3ccccc3c3c4c(c5c6ccccc6n2c5c31)C(=O)NC4,Potency,[1],1.55 µM (active)
same,Z-AUC,[1]; [4],-1.27
same,Z-AUC,[1]; measured here: PEO4 Z-AUC,-1.21
Cc1cnc(Nc2ccc(OCCN3CCCC3)cc2)nc1Nc1cccc(S(=O)(=O)NC(C)(C)C)c1,Potency,[1],1.95 µM (active)
same,Z-AUC,[1]; [4],-1.63
same,Z-AUC,[1]; measured here: PEO4 Z-AUC,-1.56
c1ccc(-c2nn3c(c2-c2ccnc4cc(OCCN5CCOCC5)ccc24)CCC3)nc1,Z-AUC,[1],0.744 (inactive)
same,Z-AUC,[1]; [4],0.379
same,Z-AUC,[1]; measured here: PEO4 Z-AUC,0.692
CC1(C)Cc2c(-c3ccccc3)c(-c3ccc(Cl)cc3)c(CC(=O)O)n2C1,Z-AUC,[1],0.0211 (inactive)
same,Z-AUC,[1]; [4],0.818
same,Z-AUC,[1]; measured here: PEO4 Z-AUC,0.66
c1ccc([C@H]2CN3CCSC3=N2)cc1,Z-AUC,[1],-0.761 (inactive)
same,Z-AUC,[1]; [4],-0.401
same,Z-AUC,[1]; measured here: PEO4 Z-AUC,-0.638
same,z-score,[2]; [5],0.343
same,z-score,[2]; [6],0.703
same,z-score,[2]; [7],0.523
CN([C@@H](Cc1ccc(OS(=O)(=O)c2cccc3cnccc23)cc1)C(=O)N1CCN(c2ccccc2)CC1)S(=O)(=O)c1cccc2cnccc12,Z-AUC,[1],1.57 (inactive)
same,Z-AUC,[1]; [4],1.54
same,Z-AUC,[1]; measured here: PEO4 Z-AUC,1.7
C#Cc1cccc(Nc2ncnc3cc(OCCOC)c(OCCOC)cc23)c1,Potency,[2]; TFE3-RCC UOK109 viability,0.0526 µM (active)
Oc1cccc(-c2nc(N3CCOCC3)c3oc4ncccc4c3n2)c1,Potency,[2]; TFE3-RCC UOK109 viability,4.81 µM (active)
CCCCNc1cc(C(=O)O)cc(S(N)(=O)=O)c1Oc1ccccc1,"activity, negative = inhibition",[3]; [8],-5.15% (inactive)
same,"activity, negative = inhibition",[3]; [9],8.34% (inactive)
Nc1nc2c(ncn2COCCO)c(=O)[nH]1,"activity, negative = inhibition",[3]; [8],8.65% (inactive)
same,"activity, negative = inhibition",[3]; [9],-5.76% (inactive)
C1COC(NC(C2CC2)C2CC2)=N1,Potency,[3]; parasite line A,7.94 µM (active)
CC(C)C[C@H](NC(=O)[C@@H](O)[C@H](N)Cc1ccccc1)C(=O)O,Potency,[3]; parasite line A,2.51 µM (active)
same,Potency,[3]; parasite line B,5.62 µM (active)
Clc1ccc(Nc2nnc(Cc3ccncc3)c3ccccc23)cc1,Z-AUC,[1],0.341 (inactive)
same,Z-AUC,[1]; [4],0.338
same,Z-AUC,[1]; measured here: PEO4 Z-AUC,0.325
same,"activity, negative = inhibition",[3]; [10],-16.8% (inactive)
same,"activity, negative = inhibition",[3]; [11],-13.7% (inactive)
same,Potency,3D7,inactive
same,Potency,7G8,10 µM (active)
same,Potency,ATS189,inactive
same,Potency,ATS95,inactive
same,Potency,C2A,inactive
same,Potency,CP185,inactive
same,Potency,CP192,inactive
CC(=O)Oc1ccccc1C(=O)O,Z-AUC,[1],0.925 (inactive)
same,Z-AUC,[1]; [4],0.885
same,Z-AUC,[1]; measured here: PEO4 Z-AUC,1.16
same,"activity, negative = inhibition",[3]; [10],3.3% (inactive)
same,"activity, negative = inhibition",[3]; [11],6.15% (inactive)
same,Potency,3D7,inactive
same,Potency,7G8,inactive
same,Potency,AA1029,inactive
same,Potency,AS120,inactive
same,Potency,ATS189,inactive
same,Potency,ATS95,inactive
same,Potency,C2A,inactive
same,Potency,CP185,inactive
same,Potency,CP191,inactive
same,Potency,CP192,inactive
NC(N)=NC(=O)c1nc(Cl)c(N)nc1N,Z-AUC,[1],-0.792 (inactive)
same,Z-AUC,[1]; [4],-0.971
same,Z-AUC,[1]; measured here: PEO4 Z-AUC,-0.392
same,Potency,7G8,2 µM (active)
same,Potency,CP185,inactive
same,Potency,CP191,8.91 µM (active)
same,Potency,CP192,inactive
